The results in this text go back to PubChem BioAssay (NCI).

This is part of a sample that, as a whole, favours compounds with a hit. Of some 79,000 tested, about 15% had one in any assay. A number with no mark means an inactive call. Active and inactive are the calls of the source. No stated cut-off is given here; in the data, active means growth inhibition above about 70%; inactive means the rest.

Experiment [1] in a line: NCI Yeast Anticancer Drug Screen. Data for the rad50 strain (AID 155).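 Further: 0% = growth of vehicle-only cultures of the same strain.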 To be noted: S. cerevisiae rad50 strain growth inhibition, active compounds read high. Put shortly:
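Vehicle-treated cultures provide the reference for the growth inhibition reported for compound-exposed, repair-deficient yeast.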

A short description of experiment [2]: NCI Yeast Anticancer Drug Screen. Data for the mec2-1 strain (AID 157). The conditions noted are these: S. cerevisiae mec2-1 strain, active compounds read high. Put shortly:
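Yeast mec2-1 mutant treated with compound. Readout: growth inhibition vs vehicle controls.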

Experiment [3] in a line: NCI Yeast Anticancer Drug Screen. Data for the sgs1 mgt1 strain (AID 161).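 Further: 0% = growth of cultures given vehicle only.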 The conditions noted are these: S. cerevisiae sgs1 mgt1 strain, active compounds read high. Put shortly:
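Genetically altered yeast, compound exposure, growth inhibition relative to vehicle.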

Experiment [4] is described as follows: NCI Yeast Anticancer Drug Screen. Data for the cln2 rad14 strain (AID 165).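 Further: 0% = growth equal to vehicle treated cultures.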 The conditions noted are these: S. cerevisiae cln2 rad14 strain, active compounds read high. Put shortly:
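cln2 rad14 yeast strain; compound exposure; growth inhibition read vs vehicle controls.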

Experiment [5] in a line: NCI Yeast Anticancer Drug Screen. Data for the bub3 strain (AID 167). To be noted: S. cerevisiae bub3 mutant strain, active compounds read high. The essentials: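 Mutant yeast screening strain plus compound; vehicle-treated cultures serve as the 0% inhibition reference.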
The nature of experiment [6]: NCI Yeast Anticancer Drug Screen. Data for the mlh1 rad18 strain (AID 175). The conditions noted are these: S. cerevisiae mlh1 rad18 strain growth inhibition, active compounds read high. Put shortly: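 Yeast w/ defined DNA-repair lesions; compound exposure; growth vs vehicle controls → % inhibition.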
Where [7] appears, read: at 5.0 µM (retest, dose inferred, filed as 0.5).
Setting [8] is: at 50.0 µM (retest, dose inferred, filed as 5.0).

In the case of `C=C1C(=O)OC2CC3(C)CCCC(C)C3=CC12` (configuration not stated), the growth inhibition was 18% in experiment [1] (setting [7]); 27% in experiment [1] (setting [8]); 49.5% in experiment [1] (at 50.0 µM); 10% in experiment [2] (setting [7]); 56% in experiment [2] (setting [8]); 46.9% in experiment [2] (at 50.0 µM). Moreover, the growth inhibition is 15% in experiment [3] (setting [7]); 49% in experiment [3] (setting [8]); 80% (active) in experiment [3] (at 50.0 µM); 7% in experiment [4] (setting [7]); 25% in experiment [4] (setting [8]); 16.2% in experiment [4] (at 50.0 µM). Besides, the growth inhibition is 14% in experiment [5] (setting [7]); 63% in experiment [5] (setting [8]); 78.8% (active) in experiment [5] (at 50.0 µM); 14% in experiment [6] (setting [7]); 41% in experiment [6] (setting [8]); 25% in experiment [6] (at 50.0 µM).

With `Oc1ccccc1N=Cc1ccccc1`, the growth inhibition in experiment [1] (setting [7]) was 23%; in experiment [1] (setting [8]), 75% (active); in experiment [1] (at 50.0 µM), 61%; in experiment [2] (setting [7]), 13%; in experiment [2] (setting [8]) it was 35%; in experiment [2] (at 50.0 µM), 44.2%. Also, the growth inhibition in experiment [3] (setting [7]) was 21%; in experiment [3] (setting [8]) it was 29%; in experiment [3] (at 50.0 µM), 60.6%; in experiment [4] (setting [7]), 12%; in experiment [4] (setting [8]), 45%; in experiment [4] (at 50.0 µM) it was 19.5%. In addition, the growth inhibition is 56% in experiment [5] (setting [7]); 86% (active) in experiment [5] (setting [8]); 77.5% (active) in experiment [5] (at 50.0 µM); 41% in experiment [6] (setting [7]); 81% (active) in experiment [6] (setting [8]); 72.5% (active) in experiment [6] (at 50.0 µM).

As to `O=C(NOC(=O)c1ccccc1)c1ccccc1`, the growth inhibition in experiment [1] (setting [7]) is 93% (active); in experiment [1] (setting [8]) it was 98% (active); in experiment [1] (at 50.0 µM), 99.3% (active); in experiment [2] (setting [7]), 64%; in experiment [2] (setting [8]), 99% (active); in experiment [2] (at 50.0 µM), 99.5% (active). Moreover, the growth inhibition was 82% (active) in experiment [3] (setting [7]); 99% (active) in experiment [3] (setting [8]); 99.5% (active) in experiment [3] (at 50.0 µM); 31% in experiment [4] (setting [7]); 99% (active) in experiment [4] (setting [8]); 99.3% (active) in experiment [4] (at 50.0 µM). The growth inhibition is 65% in experiment [5] (setting [7]); 99% (active) in experiment [5] (setting [8]); 99.3% (active) in experiment [5] (at 50.0 µM); 93% (active) in experiment [6] (setting [7]); 99% (active) in experiment [6] (setting [8]); 99.3% (active) in experiment [6] (at 50.0 µM).

With `CC(=O)C1Cc2ccccc2C1=O` (configuration not stated), the growth inhibition in experiment [1] (setting [7]) was 4%; in experiment [1] (setting [8]), 83% (active); in experiment [1] (at 50.0 µM), -9.4%; in experiment [2] (setting [7]) it was 3%; in experiment [2] (setting [8]), 44%; in experiment [2] (at 50.0 µM) it was 42.2%. Besides, the growth inhibition in experiment [3] (setting [7]) is 0%; in experiment [3] (setting [8]), 91% (active); in experiment [3] (at 50.0 µM), 41.1%; in experiment [4] (setting [7]) it was 1%; in experiment [4] (setting [8]), 50%; in experiment [4] (at 50.0 µM) it was -13.1%. Besides, the growth inhibition is 3% in experiment [5] (setting [7]); 93% (active) in experiment [5] (setting [8]); 9% in experiment [5] (at 50.0 µM); 4% in experiment [6] (setting [7]); 90% (active) in experiment [6] (setting [8]); 71.8% (active) in experiment [6] (at 50.0 µM).

On to `CCCc1cc(=O)oc2c3c(c4c(c12)OC(C)(C)CC4)OC(C)[C@H](C)[C@@H]3O` (some centres not stated), for which the growth inhibition in experiment [1] (setting [7]) is 36%; in experiment [1] (setting [8]), 90% (active); in experiment [1] (at 50.0 µM) it was 83.7% (active); in experiment [2] (setting [7]) it was 36%; in experiment [2] (setting [8]), 92% (active); in experiment [2] (at 50.0 µM) it was 85.6% (active). The growth inhibition in experiment [3] (setting [7]) is 28%; in experiment [3] (setting [8]), 90% (active); in experiment [3] (at 50.0 µM), 80.2% (active); in experiment [4] (setting [7]), 27%; in experiment [4] (setting [8]) it was 93% (active); in experiment [4] (at 50.0 µM) it was 85.2% (active). Moreover, the growth inhibition in experiment [5] (setting [7]) is 12%; in experiment [5] (setting [8]) it was 90% (active); in experiment [5] (at 50.0 µM) it was 80.1% (active); in experiment [6] (setting [7]), 31%; in experiment [6] (setting [8]), 94% (active); in experiment [6] (at 50.0 µM), 77% (active).

On to `COc1cccc(N=N/C(=N\NC(=O)c2cc(Br)ccc2O)c2ccc(N(CCC#N)CCC#N)cc2OC)c1`, for which the growth inhibition in experiment [1] (setting [7]) is 17%; in experiment [1] (setting [8]) it was 30%; in experiment [1] (at 50.0 µM) it was 72% (active); in experiment [2] (setting [7]), 22%; in experiment [2] (setting [8]), 35%; in experiment [2] (at 50.0 µM), 48.9%. Besides, the growth inhibition is -8% in experiment [3] (setting [7]); 34% in experiment [3] (setting [8]); 34.5% in experiment [3] (at 50.0 µM); 0% in experiment [4] (setting [7]); 19% in experiment [4] (setting [8]); 20.9% in experiment [4] (at 50.0 µM). In addition, the growth inhibition in experiment [5] (setting [7]) was -2%; in experiment [5] (setting [8]), 42%; in experiment [5] (at 50.0 µM), 39.4%; in experiment [6] (setting [7]), 26%; in experiment [6] (setting [8]), 43%; in experiment [6] (at 50.0 µM) it was 76.2% (active).

`CC(C)Nc1ccc(Nc2ccc(NC(C)C)cc2)cc1`: the growth inhibition in experiment [1] (setting [7]) is 0%; in experiment [1] (setting [8]), 81% (active); in experiment [1] (at 50.0 µM) it was 65.7%; in experiment [2] (setting [7]), -21%; in experiment [2] (setting [8]) it was 74% (active); in experiment [2] (at 50.0 µM), 97% (active). Also, the growth inhibition is -1% in experiment [3] (setting [7]); 59% in experiment [3] (setting [8]); 48% in experiment [3] (at 50.0 µM); -10% in experiment [4] (setting [7]); 73% (active) in experiment [4] (setting [8]); 92.9% (active) in experiment [4] (at 50.0 µM). Further, the growth inhibition in experiment [5] (setting [7]) was -7%; in experiment [5] (setting [8]) it was 80% (active); in experiment [5] (at 50.0 µM), 92.5% (active); in experiment [6] (setting [7]) it was -15%; in experiment [6] (setting [8]), 51%; in experiment [6] (at 50.0 µM), 92.3% (active).

Regarding `c1csc(-c2[nH]nc3c2CCc2ccccc2-3)c1`, the growth inhibition in experiment [1] (setting [7]) is 19%; in experiment [1] (setting [8]), 97% (active); in experiment [1] (at 50.0 µM), 98.3% (active); in experiment [2] (setting [7]), -13%; in experiment [2] (setting [8]), 97% (active); in experiment [2] (at 50.0 µM) it was 96.6% (active). The growth inhibition in experiment [3] (setting [7]) was -2%; in experiment [3] (setting [8]), 98% (active); in experiment [3] (at 50.0 µM), 97.6% (active); in experiment [4] (setting [7]), -6%; in experiment [4] (setting [8]), 96% (active); in experiment [4] (at 50.0 µM), 98.5% (active). The growth inhibition in experiment [5] (setting [7]) was 18%; in experiment [5] (setting [8]), 98% (active); in experiment [5] (at 50.0 µM) it was 97.1% (active); in experiment [6] (setting [7]), -3%; in experiment [6] (setting [8]) it was 97% (active); in experiment [6] (at 50.0 µM), 98.8% (active).

On to `CCSc1nc2ccccc2o1`, for which the growth inhibition in experiment [1] (setting [7]) was 7%; in experiment [1] (setting [8]) it was 0%; in experiment [1] (at 50.0 µM), 54.4%; in experiment [2] (setting [7]), 0%; in experiment [2] (setting [8]) it was -1%; in experiment [2] (at 50.0 µM), 39.6%. The growth inhibition was 6% in experiment [3] (setting [7]); 2% in experiment [3] (setting [8]); 9.4% in experiment [3] (at 50.0 µM); 6% in experiment [4] (setting [7]); -2% in experiment [4] (setting [8]); 30.6% in experiment [4] (at 50.0 µM). Also, the growth inhibition in experiment [5] (setting [7]) is 3%; in experiment [5] (setting [8]), -2%; in experiment [5] (at 50.0 µM), 42.6%; in experiment [6] (setting [7]) it was 3%; in experiment [6] (setting [8]), -3%; in experiment [6] (at 50.0 µM) it was -15.7%.
